{"source": "PubChem BioAssay AID624296", "about": "(National Center for Advancing Translational Sciences (NCATS), 2012)", "note": "About 9,900 (2.8%) of roughly 350,000 compounds were called active. Inconclusive results (about 15%) are left out. Calls come from the whole dose curve; as a rule, active = well fitted activation curve with a large enough effect; inconclusive = small, poorly fitted or top-dose-only effect; inactive = no such curve, though single readings can be large or run the other way. Many of the other results were omitted from the sample, so actives are more common in it than they were. Potency is the fitted concentration of half-maximal effect."}
{"assay": "A quantitative high throughput screen for small molecules that induce DNA re-replication in MCF 10a normal breast cells; note: nearly all actives have a fitted effect of over 50% in size; for activity, positive = re-replication: % of control where 0% means no effect.", "conditions": "MCF 10A DNA re-replication, Hoechst nuclear intensity, 48 h; series mostly up to 46.1 µM; activity, positive = re-replication: at the top concentration"}
{"smiles": "O=C(Cn1nnc(-c2ccccc2)n1)NC(=O)NC1CCCC1", "activity, positive = re-replication": "1.62% (inactive)"}
{"smiles": "OCC1(CO)CC2(C1)CC(CO)(CO)C2", "activity, positive = re-replication": "-1.42% (inactive)"}
{"smiles": "C[C@H](NC(=O)OC(C)(C)C)c1nnc(SCC(N)=O)o1", "activity, positive = re-replication": "8.88% (inactive)"}
{"smiles": "Cc1ccc(S(=O)(=O)N2C[C@@H]3CCCC[C@@H]3[C@@H](C)[C@H]2c2cn(Cc3ccccc3)c3ccc(F)cc23)cc1", "activity, positive = re-replication": "2.93% (inactive)"}
{"smiles": "CCN(C(=O)COC(=O)c1ccccc1O)c1cccc2ccccc12", "activity, positive = re-replication": "-2.15% (inactive)"}
{"smiles": "CC(=O)c1c(C)[nH]c(C(=O)COC(=O)c2cccs2)c1C", "activity, positive = re-replication": "0.382% (inactive)"}
{"smiles": "Cc1cc(C)n(CC(O)CN(c2ccccc2)S(=O)(=O)c2ccc3ccccc3c2)n1", "note": "(configuration not stated)", "activity, positive = re-replication": "3.27% (inactive)"}
{"smiles": "Nn1c(SCC(=O)Nc2ccc3c(c2)CCC3)nnc1C1CC1", "activity, positive = re-replication": "-0.587% (inactive)"}
{"smiles": "O=C(CN1CCCC1)Nc1sc2c(c1C(=O)Nc1ccccc1)CCCC2", "activity, positive = re-replication": "1.37% (inactive)"}
{"smiles": "Cc1ccc(C(=O)NCC(c2cccs2)N(C)C)cc1S(=O)(=O)N1CCOCC1", "note": "(configuration not stated)", "activity, positive = re-replication": "26.2% (inactive)"}
{"smiles": "O=c1c2ccccc2nc2n1C1(CCCCC1)Cc1ccccc1-2", "Potency": "18.4 µM (active)"}
{"smiles": "COCc1cc(C)nc2sc(C(=O)NC3CCCCC3)c(N)c12", "activity, positive = re-replication": "27.3% (inactive)"}
{"smiles": "CN(c1ccccc1)S(=O)(=O)c1cc(C(=O)N2CCN(c3ncccn3)CC2)ccc1Cl", "Potency": "20.6 µM (active)"}
{"smiles": "COc1ccc2nc(N3C(=O)C(O)=C(C(=O)c4ccco4)C3c3ccco3)sc2c1", "note": "(configuration not stated)", "activity, positive = re-replication": "2.93% (inactive)"}
{"smiles": "O=C(CSc1nnc(-c2ccncc2)o1)Nc1cccc(Cl)c1", "activity, positive = re-replication": "-3.65% (inactive)"}
{"smiles": "CCC(C)C(N=C1NS(=O)(=O)c2ccccc21)C(=O)N1CCC(C)CC1", "note": "(configuration not stated)", "activity, positive = re-replication": "11.9% (inactive)"}
{"smiles": "O=C(O)c1ccccc1N=N/C(=N/Nc1cc(S(=O)(=O)O)ccc1O)c1ccccc1", "activity, positive = re-replication": "-5.64% (inactive)"}
{"smiles": "CC(=O)c1cccc(-c2ccc(CN3C(CC(C)C)C(=O)N(Cc4cn(CC5CCCCC5)nn4)CCS3(=O)=O)cc2)c1", "note": "(configuration not stated)", "activity, positive = re-replication": "24.9% (inactive)"}
{"smiles": "CCc1ccc(C(=O)OCC(=O)Nc2cccc(S(=O)(=O)NC3=NCCCCC3)c2)cc1", "activity, positive = re-replication": "-9.03% (inactive)"}
{"smiles": "COc1ccccc1C(=O)Nn1c(-c2cccs2)nc2ccccc2c1=O", "activity, positive = re-replication": "9.96% (inactive)"}
{"smiles": "COc1cc(C(=O)NCC2(c3ccccc3)CCCC2)ccc1OC(C)C", "activity, positive = re-replication": "15.2% (inactive)"}
{"smiles": "O=C(CCl)Nc1ccc(Sc2ccc(NC(=O)CCl)cc2)cc1", "Potency": "6.51 µM (active)"}
{"smiles": "Cc1cc(C)n(-c2nnc(N3CCN(c4ccccc4)CC3)nn2)n1", "activity, positive = re-replication": "1.27% (inactive)"}
{"smiles": "Cc1ccc(NC(=O)CC2S/C(=N/N=C3\\CCCc4ccccc43)NC2=O)cc1", "note": "(configuration not stated)", "Potency": "14.6 µM (active)"}
{"smiles": "COC(=O)[C@]1(Cc2ccccc2)N[C@H](CN(C)S(=O)(=O)c2ccc(OC(F)(F)F)cc2)[C@@H]2C(=O)N(C)C(=O)[C@@H]21", "activity, positive = re-replication": "-0.207% (inactive)"}
{"smiles": "COc1ccc(C2=NN(C(=O)c3ccccc3C(=O)O)C(c3ccccc3O)C2)cc1", "note": "(configuration not stated)", "activity, positive = re-replication": "5.66% (inactive)"}
{"smiles": "CCOC(=O)c1c(CN(C)C)n(-c2ccccc2)c2cc(Br)c(O)cc12", "activity, positive = re-replication": "8.71% (inactive)"}
{"smiles": "COc1ccccc1CSc1nc2ccccc2[nH]1", "Potency": "8.2 µM (active)"}
{"smiles": "Cn1c(=O)c2c(nc(Br)n2CCSc2nc3ccccc3o2)n(C)c1=O", "activity, positive = re-replication": "0.906% (inactive)"}
{"smiles": "COc1ccc(OCc2cn3c(C)cc(C)nc3n2)cc1", "activity, positive = re-replication": "-2.68% (inactive)"}
{"smiles": "O=S(=O)(c1ccccc1)N(CC(O)CN1CCCCC1)c1ccccc1", "note": "(configuration not stated)", "activity, positive = re-replication": "4.96% (inactive)"}
{"smiles": "COc1ccc(/C=N/NC(=O)Nc2ccc3nsnc3c2)c(OC)c1", "Potency": "13 µM (active)"}
{"smiles": "COc1ccc(Cl)cc1NC(=O)CN1CCN(C(=O)N2CCOCC2)CC1", "activity, positive = re-replication": "-0.173% (inactive)"}
{"smiles": "Nc1ccc2[nH]c(=S)sc2c1", "activity, positive = re-replication": "-3.92% (inactive)"}
{"smiles": "CC(=O)Nc1ccc(OCC(O)CN2CCN(c3ccccc3Cl)CC2)cc1", "note": "(configuration not stated)", "activity, positive = re-replication": "9.34% (inactive)"}
{"smiles": "Cc1cccc(-n2ncc(C#N)c2-n2cccc2)c1", "activity, positive = re-replication": "-12.2% (inactive)"}
{"smiles": "Cn1nnnc1SCC(=O)Nc1sccc1C(N)=O", "activity, positive = re-replication": "0.751% (inactive)"}
{"smiles": "Cc1ccc(-c2nc3ccccc3[nH]2)cc1NC(=O)c1sc2ccccc2c1Cl", "Potency": "20.6 µM (active)"}
{"smiles": "COc1cc2ccccc2cc1C(=O)Nc1ccc(NC(=O)c2cccs2)cc1", "activity, positive = re-replication": "5.54% (inactive)"}
{"smiles": "O=C1NC[C@@H](c2ccccc2)OC(=O)[C@H](Cc2ccc(F)cc2)CC/C=C/C[C@H]1CC(=O)N(CCO)Cc1ccccc1", "Potency": "18.4 µM (active)"}
{"smiles": "CCn1c(=O)c(C(=O)NCc2ccc3c(c2)OCO3)c(O)c2ccccc21", "activity, positive = re-replication": "-0.432% (inactive)"}
{"smiles": "Cc1cc(C)n(-c2ccc(Cl)c(C(=O)O)n2)n1", "activity, positive = re-replication": "3.83% (inactive)"}
{"smiles": "Cc1ccc(C)c(OCC(=O)NNC(=O)C2CCC2)c1", "activity, positive = re-replication": "-1.95% (inactive)"}
{"smiles": "COc1ccc(C(C)(C)C)cc1NC(=O)CCN1C(=O)C2CCCCC2C1=O", "note": "(configuration not stated)", "activity, positive = re-replication": "21.3% (inactive)"}
{"smiles": "Cc1ccc(NC(=O)c2cccc(S(=O)(=O)N3CCCc4ccccc43)c2)nc1", "activity, positive = re-replication": "15.6% (inactive)"}
{"smiles": "CC(Sc1nnc(C2CC2)n1C1CC1)C(=O)Nc1ccc(C(N)=O)cc1", "note": "(configuration not stated)", "activity, positive = re-replication": "-7.91% (inactive)"}
{"smiles": "O=S(=O)(NCc1ccccn1)c1ccc(F)cc1", "activity, positive = re-replication": "-2.88% (inactive)"}
{"smiles": "CC(C)Sc1nc(N)nc2c1ncn2C1OC(CO)C(O)C1O", "note": "(configuration not stated)", "activity, positive = re-replication": "-5.04% (inactive)"}
{"smiles": "c1cncc(-c2nnc3n2C2(CCCCC2)Cc2ccccc2-3)c1", "activity, positive = re-replication": "1.24% (inactive)"}
{"smiles": "COc1ccc(Cc2nnc(N/N=C/c3ccccc3O)[nH]c2=O)cc1OC", "Potency": "10.3 µM (active)"}
{"smiles": "O=C(O)/C=C/c1ccc2c(c1)OCCO2", "activity, positive = re-replication": "13.8% (inactive)"}
{"smiles": "Cc1ccc(NC(=O)COC(=O)C2CC2)cc1S(=O)(=O)N1CCOCC1", "activity, positive = re-replication": "-4.67% (inactive)"}
{"smiles": "COc1cc2c(cc1OC)C(c1ccc(C)o1)CC(=O)N2", "note": "(configuration not stated)", "activity, positive = re-replication": "-6.53% (inactive)"}
{"smiles": "CCSc1nc2sc3c(c2c(=O)n1-c1ccc(C)cc1)CCN(C)C3", "Potency": "18.4 µM (active)"}
{"smiles": "NC(CSC1(c2ccccc2)c2ccccc2-c2ccccc21)C(=O)O", "note": "(configuration not stated)", "activity, positive = re-replication": "1.81% (inactive)"}
{"smiles": "CCOc1ccccc1Nc1nnc(SCC(=O)NCC2CCCO2)s1", "note": "(configuration not stated)", "activity, positive = re-replication": "4.59% (inactive)"}
{"smiles": "O=c1oc2cc(O)ccc2cc1-c1ccc(F)cc1", "Potency": "14.6 µM (active)"}
{"smiles": "CCN(C[C@H]1N[C@@](CC)(C(=O)OC)[C@H]2C(=O)N(C)C(=O)[C@@H]12)C(=O)Nc1ccc(F)cc1", "activity, positive = re-replication": "2.36% (inactive)"}
{"smiles": "COc1ccc(Cn2cc(CN3CCS(=O)(=O)N(Cc4ccc(-c5cccc(Cl)c5)cc4)C(C)C3=O)nn2)cc1", "note": "(configuration not stated)", "activity, positive = re-replication": "10.9% (inactive)"}
{"smiles": "CCN(/N=C/c1ccc(N(C)C)cc1)c1nc2ccccc2[nH]1", "Potency": "5.8 µM (active)"}
{"smiles": "COc1cccc(C(=O)OCC(=O)c2[nH]c(C)c(C(C)=O)c2C)c1", "activity, positive = re-replication": "15.1% (inactive)"}
{"smiles": "CNS(=O)(=O)c1cccc(C(=O)OCCCC(=O)c2ccccc2)c1", "activity, positive = re-replication": "12.4% (inactive)"}
